# Experimental data: PubChem BioAssay AID602410 (Johns Hopkins Ion Channel Center, 2012)
# Hit rate of the full screen: of about 340,000 compounds, about 2,800 (0.82%) were called active.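 The calls were made as follows: active = B-score under library mean minus 4 SD, starting fluorescence ratio at most library mean plus 5 SD; inactive = the rest.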 Many of the other results were omitted from the sample, so actives are more common in it than they were.
# Biological target: Potassium channel subfamily K member 3 (Homo sapiens) (UniProt O14649)
# Sequence (O14649 whole entry, looked up): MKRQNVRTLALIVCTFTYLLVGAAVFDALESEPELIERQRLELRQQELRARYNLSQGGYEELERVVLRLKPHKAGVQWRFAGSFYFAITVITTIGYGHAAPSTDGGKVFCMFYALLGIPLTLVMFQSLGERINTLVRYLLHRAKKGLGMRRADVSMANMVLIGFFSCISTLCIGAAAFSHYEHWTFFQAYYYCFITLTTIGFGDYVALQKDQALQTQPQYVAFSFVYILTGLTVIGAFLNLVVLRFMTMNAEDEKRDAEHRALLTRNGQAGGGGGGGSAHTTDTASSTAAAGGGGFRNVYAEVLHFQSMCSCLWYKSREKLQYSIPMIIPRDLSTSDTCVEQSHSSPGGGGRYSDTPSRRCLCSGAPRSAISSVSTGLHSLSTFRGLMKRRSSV
# Experiment: blockers of TASK1 two-pore potassium channel – CHO cells, FluxOR thallium flux, B-score, primary screen (AID 602410);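 as to B-score: more negative B-score means stronger inhibition of thallium flux through KCNK3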
# Settings: CHO-KCNK3 thallium flux, FluxOR fluorescence, at 10 µM; active compounds read low
row,Structure (SMILES),B-score
1,Cc1nn(C)c(Oc2ccc(Cl)cc2)c1C=O,inactive
2,COc1cccc(-n2c(=S)sc3c(=O)n(-c4ccccc4OC)c(SCC4OCCO4)nc32)c1,inactive
3,CC(C)N1CCC(NC(=O)Nc2ccccc2)CC1,inactive
4,COc1ccc(CNc2ncnc3ccccc23)cc1,inactive
5,CSCc1cc(N(C)C)nc(SCc2ccc(Cl)cc2Cl)n1,-9.62 (active)
6,O=C(OCCOCn1cc(Br)c(=O)[nH]c1=O)c1ccccc1,inactive
7,Cc1nc(N2CCN(c3ccccn3)CC2)c2c(C)c(C(=O)Nc3ccc(F)c(Cl)c3)sc2n1,-12 (active)
8,FC(F)(F)c1cc(-c2cccs2)nc(NCc2ccco2)n1,inactive
9,COc1ccc(CC(=O)N[C@@H](CCSC)c2nc3ccccc3[nH]2)cc1,inactive
10,C=CCn1cc(Cl)cc(C(=O)Nc2ccccc2)c1=O,inactive
11,CC(=O)N1CCCc2cc(S(=O)(=O)CCC(=O)N3CCN(c4ccccc4)CC3)ccc21,inactive
12,CCn1c(SCC(=O)NC2CCCC2)nnc1-c1ccoc1C,inactive
13,CC(C)n1c(COc2ccccc2)nc2ccccc21,inactive
14,CCN(c1ccccc1)S(=O)(=O)c1ccc(OCC(=O)N2CCCC2)cc1,inactive
15,CC(Nc1nc(N2CCCC2)nc2ccccc12)c1ccccc1 (configuration not stated),inactive
16,O=[N+]([O-])c1ccc2c(c1)Nc1nc3ccccc3nc1N2,inactive
17,COC(=O)c1ccccc1Sc1c(/C=N/OCc2ccc(Cl)cc2)c(C(F)(F)F)nn1C,inactive
18,Cc1c(C(=O)NCC2CCCO2)sc2nc(-c3ccccc3)cn12 (configuration not stated),inactive
19,CC(=O)Nc1ccc(NC(=O)C(C)OC(=O)c2ccccc2C(=O)c2ccc(Cl)c([N+](=O)[O-])c2)cc1 (configuration not stated),inactive
20,COc1ccccc1C(c1nnnn1C(C)(C)C)N1CCN(Cc2ccccc2)CC1 (configuration not stated),-8.94 (active)
21,COc1ccc(Cc2nnc(N/N=C/c3ccccc3O)[nH]c2=O)cc1OC,inactive
22,CN1c2ccc(C=O)c3c(C=O)ccc(c23)N(C)C1(C)C,-11.3 (active)

row,Structure (SMILES),B-score
1,O=C(Nc1cccnc1)c1cc([N+](=O)[O-])ccc1Cl,inactive
2,COc1cccc(/C=N/Nc2cc(C)nc(-c3ccccc3O)n2)c1O,-11.6 (active)
3,CCc1ccc(C(CNc2nc(C(F)(F)F)nc3ccccc23)N(C)C)cc1 (configuration not stated),inactive
4,CCCC(=O)Nc1cccc(NC(=S)NC(=O)C(C)Oc2ccc(Cl)cc2Cl)c1 (configuration not stated),inactive
5,Cn1nc(-c2ccc(Cl)cc2)c2cc(C(=O)NCc3ccco3)sc21,-13.2 (active)
6,O=C(NCCc1csc(-c2ccccc2)n1)c1ccccc1F,inactive
7,CC(C)(C)Nc1nc(-c2ccccn2)nc2ccccc12,inactive
8,O=C(CSc1nc2ccccc2c(=O)n1Cc1ccc(F)cc1)NCC1CCCO1 (configuration not stated),inactive
9,COc1ccc(Cl)cc1NC(=O)C(C)N1CCc2ccccc21 (configuration not stated),-8.75 (active)
10,COc1ccccc1N(CCOc1ccccc1)S(=O)(=O)c1ccccc1,-10 (active)
11,CCCCc1nc2ccccc2c(NC(=O)CN2CCN(C)CC2)c1CCC,inactive
12,CC12CN3CC(C)(CN(C1)C3c1ccc(Cl)cc1Cl)C2=O (configuration not stated),inactive
13,Cc1ccc(S(=O)(=O)N(CC(O)CN2C(=O)NC(C)(C)C2=O)c2cccc([N+](=O)[O-])c2)cc1 (configuration not stated),inactive
14,O=C(NNC1=C(C(=O)C(F)(F)F)CCC1)c1ccncc1,inactive
15,Cc1cc(C)cc(NC(=S)NCCc2c[nH]c3ccccc23)c1,inactive
16,Cc1ccc(F)c(NC(=O)CCOc2ccccc2C)c1,inactive
17,O=C(c1cc2ccccc2o1)N1CCN(c2cccc(C(F)(F)F)c2)CC1,inactive
18,CS(=O)(=O)Nc1ccccc1N=C(c1ccccc1)c1ccccc1,inactive
19,O=C(c1ccccc1F)N(Cc1ccccc1)Cc1ccccc1,inactive
20,CC(=O)N1CC[n+]2c(-c3ccc([N+](=O)[O-])cc3)csc21,inactive
21,CCOc1ccc(C(C)=O)cc1COC(=O)c1cnc(Cl)c(Cl)c1,inactive
22,C/C(=N\Nc1ccc([N+](=O)[O-])cc1)c1ccc(-n2nncc2C(C)(C)C)cc1,inactive

row,Structure (SMILES),B-score
1,O=C(Cn1nc(CNc2ccc(Cl)cc2)[n+]2c1CCCCC2)c1ccc(Cl)cc1,inactive
2,O=C(NC(=S)N1CCCCC1c1cccnc1)c1ccccc1 (configuration not stated),inactive
3,Cc1ccc(NCc2n[nH]c(=S)n2-c2ccccc2)cc1Cl,inactive
4,CC1CCc2sc(C(=O)NCC(c3ccco3)N3CCCCC3)cc2C1 (configuration not stated),inactive
5,FC(F)(F)c1cccc(NC(=S)Nc2cccc(Cl)c2)c1,-10.9 (active)
6,CC(C)(C)N1CC(c2nc3ccccc3n2Cc2ccc(F)cc2)CC1=O (configuration not stated),inactive
7,CCOC(=O)C1CCN(C(=O)C2CCN(S(=O)(=O)CC)CC2)CC1,inactive
8,CCOC(=O)c1c(N)sc2c1CCCC2=O,inactive
9,Cc1nc2nc[nH]n2c(=O)c1NC(=O)c1cccc(OCC(C)C)c1,inactive
10,Nc1nnc2c(C(F)(F)F)nc3ccccc3n12,inactive
11,CCCC(c1nnnn1C(C)(C)C)N1CCN(Cc2ccccc2)CC1 (configuration not stated),inactive
12,CCOc1ccc(N(C)Cc2cc(=O)oc3ccc(OC)cc23)cc1,inactive
13,CC(C)C(=O)N1CCN(CCN=CC2=C(O)CC(c3ccco3)CC2=O)CC1 (configuration not stated),inactive
14,O=C(NCCc1ccccc1)c1ccc2c(c1)N(Cc1ccccc1)CCS2,-11.6 (active)
15,CN1CCN(CCC(=O)N/N=C/C=C2\N(C)c3ccccc3C2(C)C)CC1,inactive
16,O=C(NCC(=O)N1CCCCCCC1)c1ccccc1Cl,inactive
17,CCC(=O)c1ccc(OC(=O)/C=C/c2cc(OC)c(OC)c(OC)c2)cc1,inactive
18,C=C(C)c1cccc(C(C)(C)NC(=O)N2CCN(c3ncccn3)CC2)c1,inactive
19,Cc1cc(C)nc(NNC2=CC(=O)CC(C)(C)C2)n1,inactive
20,COc1ccc(CCNC(=O)c2ccccc2OCc2ccccc2)cc1,inactive
21,Cc1cccc(N(C(=O)Cc2cccs2)C(C(=O)NC2CCCC2)c2ccsc2)c1 (configuration not stated),inactive
22,O=C(CCNS(=O)(=O)c1ccccc1C(F)(F)F)NCc1ccc2c(c1)OCO2,inactive

row,Structure (SMILES),B-score
1,Cc1cccc(N(C(=O)Cn2nnc(-c3ccc(C)o3)n2)C(C(=O)NC2CCCC2)c2ccncc2)c1 (configuration not stated),inactive
2,c1ccc(CCn2nnnc2CN2CCN(C3CCCC3)CC2)cc1,inactive
3,COc1cccc(NC(=O)CN(C)C(=O)/C=C/c2cc(OC)ccc2OC)c1,inactive
4,CCn1ncc(Br)c1C(=O)Nc1cc(C)ccc1F,-9.47 (active)
5,CN(CCC(=O)Nc1cc(S(=O)(=O)N(C)C)ccc1Cl)CC(=O)Nc1ccc(F)cc1,-16.6 (active)
6,Cc1cccc(C2c3c(n(C)c(=O)n(C)c3=O)N=C3c4ccccc4C(=O)C32)c1 (configuration not stated),inactive
7,COC(=O)c1sc(SC)c(S(=O)(=O)C(C)C)c1N/N=C(\C#N)S(=O)(=O)c1ccccn1,inactive
8,CCOC(=O)c1cc(=O)c2ccc(OCc3ccccc3)cc2o1,inactive
9,COc1cc(C(=O)Nc2oc(-c3ccccc3)c(-c3ccccc3)c2C#N)cc(OC)c1OC,-10.4 (active)
10,COc1ccccc1N1CCN(c2ncnc3sc(C)c(-c4ccccc4)c23)CC1,-14.3 (active)
11,O=C1CCC[C@@H]2CC(N3CCCCC3)C[C@@H]3CCN1[C@H]23 (some centres not stated),inactive
12,COc1ccccc1NC(=O)Nc1nc(CC(=O)Nc2ccccc2F)cs1,inactive
13,COc1ccccc1NC(=O)CN(c1ccccc1OC)S(=O)(=O)c1ccccc1,inactive
14,CCCCCCCCn1c2c(c(=N)c3c1CCC3)CCCC2,-9.82 (active)
15,O=S(=O)(Cc1noc(-c2ccc(OC(F)(F)F)cc2)n1)c1ccc(F)cc1,inactive
16,COc1cccc2cc(C(C)N(CCCN3CCOCC3)C(=O)Nc3ccc(Cl)cc3)oc12 (configuration not stated),-10.2 (active)
17,O=C(/C=C/NNC(=O)c1cccc(Br)c1)c1ccccc1,-9.94 (active)
18,COc1cc(C(=O)CCc2ccc3c(c2)OCO3)cc(OC)c1OC,inactive
19,c1ccc(CN=C2Nc3ccccc3CS2)nc1,inactive
20,CC(=O)c1c(C)[nH]c(C(=O)Nc2cc(S(=O)(=O)N(C)C)ccc2C)c1C,inactive
21,O=S(=O)(c1cccs1)N1CCN(CCOc2ccccc2)CC1,inactive
22,C[C@H](O)[C@@H]1C(=O)N2CCc3ccc(N4CCOCC4)cc3[C@@H]2C[C@@H]1N(C)C(=O)C(C)(C)C,inactive

row,Structure (SMILES),B-score
1,CCOC(=O)c1cc2cc(-c3c(C(=O)OCC)oc4cc(O)cc(O)c4c3=O)ccc2o1,-9.55 (active)
2,CONc1nc2nonc2nc1NOC,inactive
3,CCc1ccccc1NC(=O)NCCN1CCCCC1,inactive
4,CN(Cc1ccccc1)C(=O)c1ccc(COc2ccccc2)cc1,inactive
5,CSCc1cc(N2CCOCC2)nc(SCc2ccc(Cl)cc2Cl)n1,inactive
6,Cn1cc(Cl)c(C(=O)NNC(=S)Nc2cccc(Cl)c2)n1,inactive
7,C=CCNC(=O)C1CC2c3ccccc3C1c1ccccc12 (configuration not stated),inactive
8,CC(NCC(=O)Nc1cc(Cl)cc(Cl)c1)c1ccccc1 (configuration not stated),inactive
9,CN(CC(=O)Nc1ccc(F)cc1)CC(=O)Nc1ccc(Cl)c(S(=O)(=O)N2CCOCC2)c1,inactive
10,O=C(N/N=C/c1ccoc1)c1ccc(Cl)cc1Cl,inactive
11,Cc1ccc(NC(=O)c2sc3nc(N)c(C#N)cc3c2N)cc1,inactive
12,CCc1ccc(N2CC(C(=O)N3CCCCCC3)CC2=O)cc1 (configuration not stated),inactive
13,CCOc1ccc(OCC)c(NC(=O)C(NS(=O)(=O)c2ccc3c(c2)oc(=O)n3C)C(C)C)c1 (configuration not stated),inactive
14,Cc1ccccc1CC1(CO)CCCN(C(=O)c2cc(-c3ccccc3)no2)C1 (configuration not stated),inactive
15,S=C(NCCc1ccccc1)N1CCn2cccc2C1c1ccncc1 (configuration not stated),inactive
16,Cc1ccccc1-c1nc(CS(=O)(=O)CC(=O)NC(C)c2ccccc2)c(C)o1 (configuration not stated),inactive
17,CCN1CCN(C(=O)Cn2nc(C)n3c(cc4c(OC)cccc43)c2=O)CC1,inactive
18,S=C(Nc1cccc(Br)c1)N1CCn2cccc2C1c1cccnc1 (configuration not stated),-9.52 (active)
19,Cc1nonc1C1CCCN1C(=O)c1cc(COc2cccc(C(F)(F)F)c2)on1 (configuration not stated),-9.02 (active)
